Screening data as filed in PubChem.
The list is not random: actives were taken first. Their share in the collection is about 3%.
Mtb BioA inh = blocks M. tuberculosis BioA enzyme activity | purified M. tuberculosis BioA enzyme, plate reader | inhibition, % at 9.99 µM | hit rate 0.096% among 360,000 | AID 602481; in the data active = inhibition above about 40%
Vc quorum ag = quorum light induction in luxS cqsA deficient V. cholerae; hit rate 0.16% among 350,000; activation, % at 18.7 µM; V. cholerae BH1578 lux reporter, luminescence, 6 h; in the data active = activation mostly above about 9.7%, no sharp cut-off
FBA Mtb inh = Mtb fructose-bisphosphate aldolase inhibition | P9WQA3 | purified M. tuberculosis FBA, fluorescence read-out | inhibition, % at 1 µM | hit rate 2.3% among 360,000 | AID 588726; in the data active = inhibition above about 27%;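 note: 0% = vehicle and 100% = reference inhibitor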
Target sequence (P9WQA3 whole entry, looked up): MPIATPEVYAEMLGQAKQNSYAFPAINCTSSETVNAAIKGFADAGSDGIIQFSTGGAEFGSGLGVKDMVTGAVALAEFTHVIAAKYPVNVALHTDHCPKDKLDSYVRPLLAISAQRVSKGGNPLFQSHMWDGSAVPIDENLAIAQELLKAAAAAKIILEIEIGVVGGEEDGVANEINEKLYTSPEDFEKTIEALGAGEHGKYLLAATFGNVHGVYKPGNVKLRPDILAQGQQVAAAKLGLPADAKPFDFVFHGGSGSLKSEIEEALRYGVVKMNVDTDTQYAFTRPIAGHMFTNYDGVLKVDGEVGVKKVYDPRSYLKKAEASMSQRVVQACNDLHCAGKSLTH
GDH-TPI inh = GDH-TPI coupled enzyme inhibition counter-screen. AID 588335. hit rate 1.2% among 360,000. GDH-TPI coupled enzyme counterscreen, NADH absorbance. inhibition, % at 4.8 µM; in the data active = inhibition above about 30%;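 note: 0% = DMSO wells and 100% = wells lacking the enzyme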
The depositor's hits bear a star; i = inactive; . = no result shown; + = active, no number.

SMILES	Mtb BioA inh	Vc quorum ag	FBA Mtb inh	GDH-TPI inh
COc1ccc(-n2ncc3c2CC(C)(C)CC3NC(=O)C2=CC(=O)CC(C)(C)O2)cc1 (configuration not stated)	14	i	153*	-3
Cc1cc(/C=C(\C#N)C(=O)O)c(C)n1CC(C)C	.	0	2	35*
O=C(NCC[C@@H]1CC[C@H](NS(=O)(=O)c2ccccc2)[C@H](CO)O1)c1ccc2c(c1)OCO2	3	.	.	.
O=C(N/N=C/c1ccc2c(c1)OCO2)c1ccc2c(c1)OCCO2	.	0	3	42*
C/C=C/c1ccc2c(c1)O[C@@H](CN(C)Cc1ccccn1)[C@H](C)CN([C@@H](C)CO)S2(=O)=O	0	.	.	.
COc1cc(/C=C/c2nc3ccccc3c(=O)n2-c2cccc(O)c2)ccc1O	-1	-1	-4	47*
Cc1ccc(/C=C2\SC(=O)N(CCC(=O)N3CCN(C)CC3)C2=O)cc1	-1	-7	0	35*
CCNc1nc(NCC)nc(N/N=C/c2ccc(N(C)C)cc2)n1	.	1	24	38*
O=C(NNC(=S)NC(=O)c1ccccc1[N+](=O)[O-])c1ccccc1[N+](=O)[O-]	-1	3	-3	3
COc1cccc(/C=N\NC(=O)c2ccc(C)nc2)c1	2	0	-3	9
CN(C)S(=O)(=O)Nc1ccccc1C(N)=O	-2	0	21	0
N#C/C(=C\Nc1ccccc1O)c1nc2ccccc2o1	-2	0	-1	33*
O=C(/C=C/c1ccc2c(c1)OCO2)N1CCOCC1	0	i	8	27
CN(C)CCCNC(=O)C[C@@H]1CC[C@H]2[C@@H](COc3ccc(NC(=O)NC4CCCC4)cc3C(=O)N2C)O1	-1	.	.	.
COc1ccc(-c2ccc(C#N)c(SCC(=O)NCCc3ccccc3)n2)cc1OC	.	i	152*	13
O=C(NCCc1ccccc1)c1cc2sccc2n1Cc1ccccc1	-1	i	156*	4
COc1ccccc1CNC(=O)C[C@@H]1C[C@@H]2c3cc(NC(=O)NC4CCCC4)ccc3O[C@@H]2[C@@H](CO)O1	-1	.	.	.
C[C@H]1CN([C@@H](C)CO)C(=O)c2cc(C#Cc3ccc(F)cc3)cnc2O[C@H]1CN(C)C(=O)Nc1ccc(F)cc1	0	.	.	.
C[C@H]1CN([C@@H](C)CO)C(=O)c2cc(-c3ccc(C#N)cc3)cnc2O[C@@H]1CN(C)Cc1cncnc1	-3	.	.	.
COC(=O)C(C)Oc1ccc2c3c(c(=O)oc2c1)CCCCC3 (configuration not stated)	4	1	146*	30
CC1(C)CC(N2CCCCC2)=CC(=[N+]2CCCCC2)C1	-1	i	-4	90*
COc1cccc(/C=N/Nc2nn3cnnc3c3ccccc23)c1O	0	i	2	32*
CCOc1ccc(/C=N/n2nnnc2N)cc1OCC	0	0	6	31*
O=C(NCc1ccco1)c1cc2ccc(O)cc2oc1=O	.	i	+	5
O=C(O)COc1ccccc1/C=C1\SC(=S)N(NC(=O)c2ccccc2O)C1=O	-1	-1	-3	33*
SMILES	Mtb BioA inh	Vc quorum ag	FBA Mtb inh	GDH-TPI inh
C=CCn1c(=N)c(C(=O)NCCCOC)cc2c(=O)n3ccccc3nc21	0	0	+	12
CN(C)c1ccc(/C=N/N2C(=S)SC(C)(C)C2N(O)C(=O)Nc2ccc([N+](=O)[O-])cc2)cc1 (configuration not stated)	-1	0	0	51*
C[C@@H]1CN([C@H](C)CO)C(=O)c2cc(C#CCN(C)C)cnc2O[C@@H]1CN(C)Cc1ccc2c(c1)OCO2	2	.	.	.
COc1ccc(S(=O)(=O)N(C)C[C@@H]2Oc3ccc(NC(=O)NC(C)C)cc3C(=O)N([C@@H](C)CO)C[C@H]2C)cc1	0	.	.	.
COc1ccc(COc2cc(-c3cccc(OC)c3)nc3ccc(NC(C)=O)cc23)cc1	-1	i	136*	10
O=S(=O)(NCCNS(=O)(=O)c1c(F)cccc1F)c1ccc2c(c1)OCCO2	0	-1	1	-1
Cc1ccc(S(=O)(=O)Nc2ccc3c(c2)C(=O)N([C@@H](C)CO)C[C@@H](C)[C@H](CN(C)S(=O)(=O)c2ccc(F)cc2)OCCCC[C@@H](C)O3)cc1	1	.	.	.
CCN(CC)c1ccc2c(c1)oc(=O)c1c(Cl)cc(=O)oc12	-53	-1	4	35*
C[C@@H]1CN([C@@H](C)CO)S(=O)(=O)c2ccc(-c3cccc(C(=O)N(C)C)c3)cc2O[C@@H]1CN(C)C(=O)Cc1ccccn1	0	.	.	.
COc1ccc(C(=O)O)c(O)c1	0	0	3	-4
O=S(=O)(Nc1ccc(-c2csc(-c3ccccc3)n2)cc1)c1ccccc1	.	1	0	-6
C[C@H]1CCCCO[C@H](CN(C)C(=O)Nc2cccc3ccccc23)[C@@H](C)CN([C@@H](C)CO)C(=O)c2cc(NS(=O)(=O)c3cn(C)cn3)ccc2O1	1	.	.	.
CN(C)CCNC(=O)c1cccc2ccc(-c3ccc(-c4ccccc4)cc3)nc12	.	i	58*	10
CCNC(=O)C[C@H]1CC[C@H](NS(=O)(=O)c2ccc(C)cc2)[C@H](CO)O1	0	.	.	.
COc1cc(/C=C/C(=O)c2ccc3c(c2)OCCO3)cc(OC)c1OC	1	i	-3	37*
COc1cccc(-c2cc(C(F)(F)F)c(C#N)c(=O)[nH]2)c1	0	0	+	6
C[C@H](CO)N1C[C@H](C)[C@@H](CN(C)Cc2ccc(Oc3ccccc3)cc2)Oc2ccc(NS(=O)(=O)c3cn(C)cn3)cc2C1=O	0	.	.	.
C/C(=N\NC(=O)c1ccccc1)c1ccc(N2CCOCC2)cc1	1	-3	-10	31*
CCOC(=O)Cc1c(C)nc2c(-c3ccc(Cl)cc3)c[nH]n2c1=O	0	i	56*	21
C[C@H]1CN([C@@H](C)CO)S(=O)(=O)c2ccc(C#Cc3cccnc3)cc2O[C@H]1CN(C)C(=O)Nc1ccc2c(c1)OCO2	1	.	.	.
O=S(Cc1cc(Sc2ccccc2)nc(-c2ccccc2)n1)c1ccccc1 (configuration not stated)	.	i	2	-7
C[C@@H]1CN([C@@H](C)CO)C(=O)c2cc(NS(=O)(=O)c3ccc(F)cc3)ccc2O[C@@H](C)CCCCO[C@H]1CN(C)S(=O)(=O)c1ccc(F)cc1	-1	.	.	.
O=C(/C=C/c1ccccc1Cl)c1cccnc1	1	i	-2	17
CC1(C)CC(=O)C2=C(C1)NC(Nc1nc3ccccc3o1)=NC2c1ccccn1 (configuration not stated)	0	i	-2	44*
C[C@H]1CN([C@@H](C)CO)C(=O)c2cc(/C=C/c3ccccc3)cnc2O[C@@H]1CN(C)C(=O)Nc1ccc(C(F)(F)F)cc1	-3	.	.	.
SMILES	Mtb BioA inh	Vc quorum ag	FBA Mtb inh	GDH-TPI inh
Cc1ccc2nc(-c3cccnc3)oc2c1	.	0	41*	-6
CN(C)NC1=CC(=[N+]2CCCC2)CC(C)(C)C1	.	2	1	7
C[C@@H]1CCCCO[C@H](CN(C)C(=O)C2CCCCC2)[C@@H](C)CN([C@@H](C)CO)C(=O)c2cc(NC(=O)Cc3ccccc3)ccc2O1	1	.	.	.
COCCCn1c(-c2ccc(Cl)cc2)n[nH]c1=S	2	i	28*	11
COc1ccc(/C=C/C(=O)NC(=S)Nc2ccc(S(=O)(=O)Nc3ccc(OC)nn3)cc2)cc1	.	-1	0	39*
COc1ccc(CNC(=O)c2cc3c(=O)n4cccc(C)c4nc3n(CC3CCCO3)c2=N)cc1 (configuration not stated)	-8	0	14	4
